Screening data deposited in PubChem BioAssay by National Center for Advancing Translational Sciences (NCATS).
HT1080-NT tox = kills 2HG-producing HT-1080-NT fibrosarcoma cells; AID 686970; Potency, µM (highest dose often 46.1 µM), inactives show top-dose activity, negative = less viability, hits mostly cytotoxic; 360,000 compounds, 1.6% hits; HT-1080-NT fibrosarcoma viability, CellTiter-Glo ATP luminescence, 48 h;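 note: NT is the 2HG producing partner of a matched IDH1 knockdown line; 0% = DMSO-treated cells and -100% = media-only wells without cells; nearly all actives have a fitted effect of over 55% in size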
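A 48-hour cytotoxicity screen used HT-1080-NT cells plated 2 hours before compound delivery. ATP-based CellTiter-Glo luminescence measured viability, normalized to DMSO and no-cell controls.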
HT1080 IDH1KD tx = kills HT-1080 cells with IDH1 knockdown; HT-1080 IDH1 knockdown viability, ATP luminescence, 48 h; Potency, µM (highest dose often 46.1 µM), without a hit: top-dose activity, negative = toxicity, actives largely listed as cytotoxic; 360,000 compounds, 2% hits; AID 686971;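 note: 0% = DMSO wells and -100% = cell-free medium wells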
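Assay cells: HT-1080 with IDH1 knockdown, 750 per well, RPMI/5% FBS. Exposure: 48 h at 37 °C following 2 h pre-incubation. Read: CellTiter-Glo luminescence; fitted concentration-response, curve class assigned.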
MCF10A rerep = inducers of DNA re-replication in MCF 10A breast cells; 350,000 compounds, 2.9% hits; Potency, µM (doses to about 46.1 µM), for inactives: at the top dose activity, positive = re-replication, usual class: activators; MCF 10A DNA re-replication, Hoechst nuclear intensity, 48 h; AID 624296; note: % of control where 0% means no effect; nearly all actives have a fitted effect of over 50% in size
KB-V1 cytotox = KB-V1 MDR subline cytotoxicity. KB-V1 MDR cells viability, CellTiter-Glo, 72 h. Potency, µM (doses to about 46.1 µM), actives largely listed as cytotoxic. 400,000 compounds, 3.4% hits. AID 1347076; note: % is set by controls: 0 for no effect and ±100 for the full control effect; nearly all actives have a fitted effect of over 60% in size
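Cytotoxicity via CellTiter-Glo luminescence after 72 h compound exposure at 37 degrees C. Cells: drug-selected KB-V1 line, DMEM phenol-red free plus 10% FBS. Compounds tested at multiple concentrations; normalized data fitted to concentration-effect curves.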
KB-3-1 tox = KB-3-1 parental cell cytotoxicity. KB-3-1 viability, CellTiter-Glo ATP luminescence, 72 h. 400,000 compounds, 1.4% hits. Potency, µM (top dose mostly 46.1 µM), actives largely listed as cytotoxic. AID 1347075; note: % is set by controls: 0 for no effect and ±100 for the full control effect; nearly all actives have a fitted effect of over 60% in size
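Screening of KB-3-1 cells (DMEM, 10% FBS, phenol-red free) ran from lowest to highest compound concentration; after 72 h at 37 °C viability was read luminescently and curves fitted.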
SW480 rereplic = DNA re-replication induction in SW480 cells | SW480 DNA re-replication, Hoechst DNA content imaging, 48 h | Potency, µM (highest dose often 46.1 µM), without a hit: top-dose re-replication activation, usual class: activators | 340,000 compounds, 1.8% hits | AID 624297; note: % of control where 0% means no effect; nearly all actives have a fitted effect of over 55% in size
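250 cells/well; 23 nL cpd via pin tool; 48 hr, 37 C, 5% CO2; Hoechst 40 min; imager read of total nuclear intensity, ex 405/em 500-530 nm.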
Active calls of the source: *; i = inactive; ? = inconclusive; nt = not tested or not shown; [ ] = dose if it differs, or a comment. A selection: hits, their analogues and other compounds. The true share with any hit is near 7.9%. Calls come from the whole dose curve; as a rule, active = well fitted curve in the direction sought with a large enough effect; inconclusive = small, poorly fitted or top-dose-only effect, or another doubt; inactive = no such curve, though single readings can be large; an effect the other way counts as inactive or inconclusive. Potency is the fitted concentration of half-maximal effect.

SMILES	HT1080-NT tox	HT1080 IDH1KD tx	MCF10A rerep	KB-V1 cytotox	KB-3-1 tox	SW480 rereplic
COC(=O)c1c(C)cccc1C1CN=NC12Cc1ccccc1C2=O (centres undefined)	0%	-2%	-5%	21µM*	i	-4%
CC(Oc1ccc(F)cc1)C(=O)Nc1nc(-c2ccccn2)cs1 (centres undefined)	?	?	3.3µM*	i	?	-13%
COc1ccc(C(=O)Nc2nc3ccccc3n2CCOc2ccc(Cl)cc2)cc1	nt	nt	nt	i	i	nt
O=C(Nc1cccc(S(=O)(=O)Nc2ccccc2F)c1)c1ccc2ccccc2n1	-3%	-9%	11%	i	i	-1%
COc1ccccc1NC(=O)C1CCCN(c2ncnc3onc(-c4ccc(F)cc4)c23)C1 (centres undefined)	nt	nt	nt	i	i	nt
COc1cccc(NC(=O)Cn2c(=O)n(CCCCC(=O)NCc3ccccc3Cl)c(=O)c3ccccc32)c1	nt	nt	nt	i	i	nt
COc1ccc(OCCn2c(NC(=O)c3ccco3)nc3ccccc32)cc1	?	?	12µM*	i	i	4.1µM*
COc1cc(-c2nc3c(c(C)nn3-c3ccccc3)c3cc(OC)c(OC)cc23)ccc1O	-4%	-3%	13µM*	?	?	16%
Cc1onc(-c2c(Cl)cccc2Cl)c1C(=O)N1CCCc2ccccc21	-26%	-23%	-4%	i	i	3%
CSc1cccc(NC(=O)CN(c2cccc(C)c2)S(C)(=O)=O)c1	-3%	-2%	2%	i	i	2%
O=C(/C=C/[C@H]1O[C@@H](n2cnc3c(NC(=O)c4ccccc4)ncnc32)[C@H](O)[C@@H]1O)NCc1ccco1	13%	21%	nt	i	i	nt
CCCCN(CC(O)COc1cccc(C)c1)CC(O)COc1cccc(C)c1 (centres undefined)	21µM*	18µM*	?	?	?	?
CCOC(=O)c1c(C)[nH]c(C=O)c1Cc1cccc(Cl)c1	?	?	27%	15µM*	18µM*	10%
CC(=O)Nc1ccc(NC(=O)CN2C(=O)CN(C)C(=O)c3ccccc32)cc1	nt	nt	nt	i	i	nt
COc1ccc(Nc2nc(Nc3ccc(OC)cc3)nc(-n3[nH]c(=O)c(C)c3C)n2)cc1	?	?	?	1.2µM*	i	13%
Cc1cc(NC(=O)/C=C/c2ccc(Br)cc2)no1	1%	-8%	4%	?	i	10µM*
COc1ccc(C(=O)c2[nH]c(N)c(C(=O)NCCc3c[nH]c4ccccc34)c2-c2ccc(Cl)cc2)cc1	?	?	nt	i	i	nt
COc1ccc(NC(=O)COC(=O)c2cc(OC)c(OC)cc2NC(=O)c2ccco2)cc1OC	?	?	?	i	i	10µM*
CC(C)(C)C(=O)OCCNc1nc(-c2cccs2)nc2ccccc12	-22%	-27%	nt	nt	nt	nt
Nc1cc(Cl)ccc1N1CCCCC1	-1%	5%	-1%	i	i	-1%
COc1ccc(N2C(=O)C(CC(=O)Nc3ccc(F)cc3)N(CCC3=CCCCC3)C2=O)cc1 (centres undefined)	nt	nt	nt	i	i	nt
O=C(CNC(=O)c1ccccc1Cl)N/N=C/c1ccc([N+](=O)[O-])s1	?	23µM*	-3%	?	2.6µM*	?
COc1ccc(CNC(=O)C2CCN(C(=O)N3CCOc4ccc(Cl)cc43)CC2)cc1	nt	nt	nt	i	i	nt
Cc1noc(C)c1C(=O)Nc1sc(C)c(-c2ccccc2)c1C#N	9%	26%	7%	4.1µM*	13µM*	-1%
O=[N+]([O-])c1ccc(NC(c2ccccc2)c2ccc3cccnc3c2O)cc1 (centres undefined)	?	?	?	?	4.6µM*	0.82µM*
SMILES	HT1080-NT tox	HT1080 IDH1KD tx	MCF10A rerep	KB-V1 cytotox	KB-3-1 tox	SW480 rereplic
C=CCOC(=O)C1=C(C)NC(SCC(=O)Nc2ccc(C)c(Cl)c2)=C(C#N)C1c1ccco1 (centres undefined)	18µM*	16µM*	11µM*	i	i	11µM*
O=C(COc1ccc2ccc(=O)oc2c1)NCCN1CCOCC1	13%	0%	nt	i	?	nt
O=C(OOC(=O)c1ccccc1)c1ccccc1	nt	nt	0%	nt	nt	0%
CCOC(=O)c1ccc(-n2cccc2/C=C2\NC(=O)NC2=O)cc1	nt	nt	7.3µM*	7.3µM*	5.8µM*	18µM*
O=S(=O)(Nc1cccc(CO)c1)c1cccs1	-5%	1%	-2%	i	0.21µM*	26%
CCN(CC)c1ccc(/C=C2\SC(=O)N(C(C)C)C2=O)o1	16µM*	7.3µM*	3.7µM*	i	?	?
O=C(CCCCCn1c(=O)[nH]c2ccsc2c1=O)NCc1ccccc1	nt	nt	nt	i	i	nt
c1ccc(Cc2nn3c(Cn4nnc5ccccc54)nnc3s2)cc1	-21%	-16%	0%	23µM*	i	-4%
Cc1ccc(N(C)S(=O)(=O)c2cccc(C(=O)OCC(=O)N3CCCC(C)C3)c2)cc1 (centres undefined)	8%	9%	9%	21µM*	i	-5%
COc1ccc(C2=C(C)C(N3CCC(C(=O)Nc4ccc(F)cc4C)CC3)=NS2(=O)=O)cc1	nt	nt	nt	i	i	nt
COc1ccc2c(CNCc3cccs3)c(C(=O)O)n(Cc3ccc(F)cc3)c2c1	nt	nt	nt	i	16µM*	nt
COC(=O)C[C@H]1C[C@@H]2c3cc(NC(=O)NC4CCCC4)ccc3O[C@@H]2[C@@H](CO)O1	-2%	2%	nt	i	i	nt
COc1ccccc1/C=N/NC(=O)c1cc2c(ccc3ccccc32)o1	-3%	19%	?	i	?	?
Oc1c(Br)cc(Br)c2cccnc12	16µM*	?	?	?	i	?
Cc1ccc(N2CCN(CCc3nc4cc(NC(=O)c5ccco5)ccc4n3C)CC2)cc1	-8%	?	12%	4.1µM*	i	-4%
CC(C)CCNC(=O)Nc1ccc2c(c1)N(C)C(=O)CS2	-5%	-13%	1%	21µM*	i	1%
Cc1cc(/C=C(\C#N)C(=O)Nc2ccccc2)c(C)n1-c1ccc(F)cc1	nt	nt	nt	i	i	nt
COc1ccc(CNC(=O)c2ccc(-c3ccccc3)cc2)cc1	25%	20%	3%	i	i	-5%[9.22 µM]
COc1cccc(C(=O)C(=O)c2cccc(OC)c2OC)c1OC	1%	3%	1%	i	i	-7%
